The source of these data is the supplement of paper PMC4100887.

± gives the standard deviation of the averaged measurements.

This test relates to K562. Kind of test: relative cell viability (ATPlite) vs untreated control, with imatinib (fraction); higher = less toxic. The settings on record: 1 µM; 72 h; imatinib 0.125 µM. (In general: Cellular ATP, detected with luciferase, serves as a proxy for viable cell number.)
Molecule `OCC(O)CCO/N=C1\C(c2c(O)[nH]c3ccccc23)=Nc2ccccc21` (configuration not stated) [Indirubin Derivative E804] gave a relative cell viability of 0.644 ± 0.071.

Consider `O=C(Nc1ccncc1)Nc1c(Cl)cc(Cl)cc1Cl` [Rho Kinase Inhibitor II], for which the relative cell viability worked out at 0.743 ± 0.03.

Take `CC(C)(C)c1nc2c3cc[nH]c(=O)c3c3cc(F)ccc3c2[nH]1` [JAK Inhibitor I]: the relative cell viability was 0.72 ± 0.035.

Molecule `Cc1ncc2ccccc2c1C#N` [4-Cyano-3-methylisoquinoline] registered a relative cell viability of 0.828 ± 0.032.

Take `Cc1ccc(NC2=CC(=O)c3sc(C)nc3C2=O)cc1` [Cdk4 Inhibitor III]: the relative cell viability was found to be 0.685 ± 0.14.

For the molecule `CCOC(=O)c1c(C)[nH]c(/C=C2\C(=O)Nc3ccccc32)c1C` [VEGF Receptor 2 Kinase Inhibitor I], the relative cell viability was 0.845 ± 0.075.

Take `C[S+]([O-])c1ccc(-c2nc(-c3ccc(F)cc3)c(-c3ccncc3)[nH]2)cc1` (configuration not stated): the relative cell viability turned out to be 0.751 ± 0.048.

Molecule `CC(C)n1cnc2c(NCc3ccccc3O)nc(NCCCO)nc21` [Cdk Inhibitor, p35] gave a relative cell viability of 0.779 ± 0.03.

Molecule `CCN(CC)CCNC(=O)c1c(C)[nH]c(/C=C2\C(=O)Nc3ccc(Cl)cc32)c1C` showed a relative cell viability of 0.799 ± 0.052.

Regarding `Cn1cc(C2=C(c3cn(CCCSC(=N)N)c4ccccc34)C(=O)NC2=O)c2ccccc21`, the relative cell viability was found to be 0.733 ± 0.062.

As for `Cc1nc2cc3nc(-c4cccs4)cnc3cc2n1C`, the relative cell viability was 0.288 ± 0.015.

Molecule `CCCCc1c(-c2ccc(O)cc2)[nH]c2nccnc12` [Aloisine A, RP107] showed a relative cell viability of 0.77 ± 0.032.

`O=C(c1ccccc1)c1ccc(N2CCOCC2)cc1O` [DNA-PK Inhibitor V] yielded a relative cell viability of 0.756 ± 0.03.

On to `Cc1ccc(S(=O)(=O)/C=C/C#N)cc1`, for which the relative cell viability is 0.697 ± 0.14.

In turn, `COc1ccc2nc3n[nH]c(C)c3c(NCCOCCO)c2c1` gave a relative cell viability of 0.843 ± 0.066.

As to `COc1ccc(CNC(=O)Nc2ncc([N+](=O)[O-])s2)cc1` [GSK-3b Inhibitor VIII], the relative cell viability was 0.713 ± 0.049.

The molecule `CO[C@H]1C[C@@H]2CC[C@@H](C)[C@@](O)(O2)C(=O)C(=O)N2CCCC[C@H]2C(=O)O[C@H]([C@H](C)C[C@@H]2CC[C@@H](O)[C@H](OC)C2)CC(=O)[C@H](C)/C=C(\C)[C@@H](O)[C@@H](OC)C(=O)[C@H](C)C[C@H](C)/C=C/C=C/C=C/1C` [Rapamycin] came in with a relative cell viability of 0.481 ± 0.036.

`COc1cc2ncc(-c3ccccc3)nc2cc1OC` registered a relative cell viability of 0.76 ± 0.045.

`CC[C@H](CO)Nc1nc(NCc2ccccc2O)c2ncn(C(C)C)c2n1` [Olomoucine II] registered a relative cell viability of 0.715 ± 0.028.

`Cc1ccc([N+](=O)[O-])cc1S(=O)(=O)N(C)/N=C/c1cnc2ccc(Br)cn12` [PI 3-Kα Inhibitor VIII] showed a relative cell viability of 0.681 ± 0.044.

With `NC(=O)c1ccc2nc(-c3ccc(Oc4ccc(Cl)cc4)cc3)[nH]c2c1` [Chk2 Inhibitor II], the relative cell viability worked out at 0.681 ± 0.027.

Molecule `O=C(Nc1cc(C(F)(F)F)cc(C(F)(F)F)c1)c1cc(Cl)ccc1O` [IKK-2 Inhibitor V] registered a relative cell viability of 0.477 ± 0.011.

Regarding `Cc1cc(C=C2C(=O)C=CC2=O)cc(C)c1O`, the relative cell viability turned out to be 0.595 ± 0.12.

Molecule `CCCOc1ccc(/C=C2/SC(=O)NC2=O)cc1` [PIM1/2 Kinase Inhibitor VI] showed a relative cell viability of 0.802 ± 0.029.

Molecule `O=C1Cc2c([nH]c3ccc([N+](=O)[O-])cc23)-c2ccccc2N1` [Alsterpaullone] showed a relative cell viability of 0.812 ± 0.026.

`O=C(O)c1ccc2c3c1cccc3c(=O)n1c3ccccc3nc21`: the relative cell viability was 0.811 ± 0.088.

For `Cc1cc2ncc(-c3ccccc3)nc2cc1C`, the relative cell viability came out at 0.719 ± 0.05.

The molecule `O=C(Nc1ccc(-c2cn[nH]c2)cc1)C1COc2ccccc2O1` (configuration not stated) [Rho Kinase Inhibitor V] returned a relative cell viability of 0.687 ± 0.028.

Take `Cn1c2ccccc2c2c3c(c4c5ccccc5n(CCC#N)c4c21)CNC3=O`: the relative cell viability was 0.739 ± 0.048.

As for `Nc1[nH]nc2nnc(-c3c(-c4ccccc4)nn4ccccc34)cc12`, the relative cell viability was determined as 0.779 ± 0.048.

Regarding `NC(=O)Nc1cc(-c2ccccc2)sc1C(N)=O` [IKK-2 Inhibitor XI], the relative cell viability worked out at 0.802 ± 0.037.

On to `COc1cc2ncnc(Nc3ccc(NC(=O)c4ccccc4)cc3)c2cc1OC` [Aurora Kinase Inhibitor II], for which the relative cell viability came out at 0.783 ± 0.027.
